Set-up in all cases: scale not given: direction of the effect not stated beside the values
Experiment [1] has as its target Protein translocase subunit SecA (Escherichia coli (strain K12)) (UniProt P10408). Kind of experiment: Assay to Identify E. coli SecA ATPase Inhibitors. The class given is functional. Particulars: 30 µM.
The target in experiment [2] is T1, Ubiquitin-activating enzyme e1, putative (Leishmania donovani (strain BPK282A1)) (UniProt E9BSI1).
T1 sequence (whole entry): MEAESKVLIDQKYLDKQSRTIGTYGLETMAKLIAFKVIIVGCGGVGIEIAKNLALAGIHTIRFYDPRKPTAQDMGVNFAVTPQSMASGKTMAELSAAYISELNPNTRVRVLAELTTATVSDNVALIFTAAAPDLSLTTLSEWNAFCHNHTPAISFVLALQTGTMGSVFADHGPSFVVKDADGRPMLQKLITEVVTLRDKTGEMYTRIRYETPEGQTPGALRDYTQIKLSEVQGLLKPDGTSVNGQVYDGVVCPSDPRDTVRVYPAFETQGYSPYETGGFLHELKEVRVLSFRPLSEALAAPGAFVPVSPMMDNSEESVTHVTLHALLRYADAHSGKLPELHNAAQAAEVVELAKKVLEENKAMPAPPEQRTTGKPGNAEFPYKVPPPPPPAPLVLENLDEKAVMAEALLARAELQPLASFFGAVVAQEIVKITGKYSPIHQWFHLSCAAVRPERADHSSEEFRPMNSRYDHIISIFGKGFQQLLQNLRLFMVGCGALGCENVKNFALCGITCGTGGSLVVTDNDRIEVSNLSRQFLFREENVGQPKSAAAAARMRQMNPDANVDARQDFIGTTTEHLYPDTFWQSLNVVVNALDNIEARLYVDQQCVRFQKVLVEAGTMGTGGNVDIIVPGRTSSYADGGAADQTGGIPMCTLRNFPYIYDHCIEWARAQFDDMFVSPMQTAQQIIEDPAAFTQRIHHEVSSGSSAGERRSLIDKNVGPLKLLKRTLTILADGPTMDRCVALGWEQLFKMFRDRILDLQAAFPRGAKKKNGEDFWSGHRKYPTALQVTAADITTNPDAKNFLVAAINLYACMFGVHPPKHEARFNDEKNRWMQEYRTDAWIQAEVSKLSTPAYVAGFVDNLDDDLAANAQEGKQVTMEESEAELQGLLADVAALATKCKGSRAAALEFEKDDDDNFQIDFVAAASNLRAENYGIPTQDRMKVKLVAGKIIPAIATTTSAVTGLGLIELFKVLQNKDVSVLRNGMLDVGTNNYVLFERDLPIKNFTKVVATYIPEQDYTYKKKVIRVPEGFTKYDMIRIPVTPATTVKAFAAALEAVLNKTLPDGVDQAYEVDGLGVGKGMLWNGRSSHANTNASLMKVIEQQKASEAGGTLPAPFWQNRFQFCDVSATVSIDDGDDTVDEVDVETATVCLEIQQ
Kind of experiment: Leishmania donovani Ubiquitin Activating Enzyme (LdE1). Type of experiment: functional. Particulars: 30 µM.

Experiment [3] deals with AMP-activated protein kinase, AMPK (Homo sapiens) (UniProt P54646+O43741+P54619+Q9UGJ0+Q9Y478+Q13131+Q9UGI9). Kind of experiment: AMP-dependent Kinase enzyme assay. An in vitro enzyme assay that detects ADP turnover that is directly proportional to AMPK activity. This uses naive AMPK that is activated during the assay with MK-8722. Type of experiment: functional. The conditions noted are these: 30 µM.

The target in experiment [4] is Sialic acid-binding Ig-like lectin 9 (Homo sapiens) (UniProt Q9Y336). Kind of experiment: Hs-Siglec9 ALPHAscreen SOP 20170721. Particulars: 10 µM. In general terms: In Alpha technology, singlet oxygen from a donor bead excites a nearby acceptor bead.
Sialic acid-binding Ig-like lectin 9 (Homo sapiens), sequence (Q9Y336 whole entry): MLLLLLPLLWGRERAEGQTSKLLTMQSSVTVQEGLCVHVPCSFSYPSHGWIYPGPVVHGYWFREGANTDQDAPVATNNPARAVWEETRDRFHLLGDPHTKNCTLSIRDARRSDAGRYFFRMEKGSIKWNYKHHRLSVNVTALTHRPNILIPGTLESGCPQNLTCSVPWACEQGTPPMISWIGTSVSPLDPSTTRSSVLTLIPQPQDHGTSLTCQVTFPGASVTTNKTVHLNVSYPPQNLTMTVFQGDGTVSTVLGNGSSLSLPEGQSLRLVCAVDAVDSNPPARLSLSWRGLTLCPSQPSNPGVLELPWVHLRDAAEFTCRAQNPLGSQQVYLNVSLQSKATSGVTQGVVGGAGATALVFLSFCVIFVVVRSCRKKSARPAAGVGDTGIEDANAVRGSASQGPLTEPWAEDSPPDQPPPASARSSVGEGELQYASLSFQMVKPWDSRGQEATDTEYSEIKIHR
A further experiment deals with Trypanosoma cruzi. Kind of experiment: Trypanosoma cruzi phosphomannomutase and mannose-1-phosphate guanylyltransferase assay. Type of experiment: functional. The conditions noted are these: 10 µM.
Experiment [5] has as its target T2, Arginase-2, mitochondrial (Homo sapiens) (UniProt P78540).
T2 sequence (whole entry): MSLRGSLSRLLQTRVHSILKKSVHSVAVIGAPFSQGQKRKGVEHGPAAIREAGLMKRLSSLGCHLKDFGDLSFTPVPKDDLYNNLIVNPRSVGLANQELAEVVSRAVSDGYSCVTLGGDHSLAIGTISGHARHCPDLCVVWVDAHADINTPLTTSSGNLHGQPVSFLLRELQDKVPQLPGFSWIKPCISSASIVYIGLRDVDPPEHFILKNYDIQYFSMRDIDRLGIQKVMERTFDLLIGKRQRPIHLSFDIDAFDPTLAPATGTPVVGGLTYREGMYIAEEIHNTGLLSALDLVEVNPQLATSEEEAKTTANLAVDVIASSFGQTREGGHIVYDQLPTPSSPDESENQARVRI
Kind of experiment: in vitro enzyme assay to detect the production of urea directly proportional to the activity of Arginase II. Also: in the data most compounds retested in dose-response had high values. Type of experiment: functional. The conditions noted are these: 33.3 µM.

In experiment [6] the target is T3, Proteasome subunit beta (Trypanosoma cruzi) (UniProt O96673).
T3 sequence (whole entry): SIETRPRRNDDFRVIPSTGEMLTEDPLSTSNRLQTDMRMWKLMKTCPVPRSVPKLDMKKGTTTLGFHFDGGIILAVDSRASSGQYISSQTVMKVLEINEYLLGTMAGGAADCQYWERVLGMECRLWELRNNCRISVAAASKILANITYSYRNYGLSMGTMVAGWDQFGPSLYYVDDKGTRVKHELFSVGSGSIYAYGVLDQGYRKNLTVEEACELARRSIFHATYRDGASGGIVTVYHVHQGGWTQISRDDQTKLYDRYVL
Kind of experiment: Trypanosoma cruzi proteasome chymotrypsin-like activity (TcProtChymo) assay. Also: in the data most compounds retested in dose-response had high values. The class given is functional. The conditions noted are these: 9.37 µM.

For a further experiment, the species on record is Homo sapiens. Kind of experiment: To identify inhibition of the IFN signalling (Jak-Stat) pathway via expression of an eGFP reporter gene under the control of an IFN-stimulated response element (ISRE) containing MxA promoter. The conditions noted are these: 30 µM. Type of experiment: functional.
Experiment [7] concerns the target T4, Tyrosyl-tRNA synthetase, putative (Trypanosoma cruzi (strain CL Brener)) (UniProt Q4DSP6).
T4 sequence (whole entry): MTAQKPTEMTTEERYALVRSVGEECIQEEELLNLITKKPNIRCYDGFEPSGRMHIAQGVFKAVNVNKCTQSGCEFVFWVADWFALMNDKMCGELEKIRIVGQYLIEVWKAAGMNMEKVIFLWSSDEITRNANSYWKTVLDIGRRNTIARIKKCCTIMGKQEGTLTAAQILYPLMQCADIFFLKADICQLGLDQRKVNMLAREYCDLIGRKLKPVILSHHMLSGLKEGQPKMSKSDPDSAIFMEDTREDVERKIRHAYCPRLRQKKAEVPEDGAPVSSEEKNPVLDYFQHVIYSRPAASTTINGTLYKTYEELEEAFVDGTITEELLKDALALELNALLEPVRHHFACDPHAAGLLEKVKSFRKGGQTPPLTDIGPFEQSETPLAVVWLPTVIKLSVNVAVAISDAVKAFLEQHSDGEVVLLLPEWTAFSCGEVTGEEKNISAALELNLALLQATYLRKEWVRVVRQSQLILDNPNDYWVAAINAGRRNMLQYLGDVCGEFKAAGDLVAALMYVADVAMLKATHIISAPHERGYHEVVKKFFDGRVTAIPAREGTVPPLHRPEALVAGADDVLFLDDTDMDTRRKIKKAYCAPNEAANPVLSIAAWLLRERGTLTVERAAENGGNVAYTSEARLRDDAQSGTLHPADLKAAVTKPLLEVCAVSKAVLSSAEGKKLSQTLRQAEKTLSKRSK
Kind of experiment: Trypanosoma cruzi tyrosyl tRNA synthetase (TcYRS) _High Tyrosine SOP. Also: in the data most compounds retested in dose-response had high values. Type of experiment: functional. The conditions noted are these: 30 µM.

For experiment [8], the target named is T4, Tyrosyl-tRNA synthetase, putative (Trypanosoma cruzi (strain CL Brener)). Kind of experiment: Trypanosoma cruzi tyrosyl tRNA synthetase (TcYRS) SOP. Type of experiment: functional. The conditions noted are these: 30 µM.
Experiment [9] deals with Chromo domain-containing protein 1 (Saccharomyces cerevisiae (strain ATCC 204508 / S288c) (Baker's yeast)) (UniProt P32657). Kind of experiment: ScCHD-1 Enzyme Inhibition Assay. Also: in the data most compounds retested in dose-response had high values. The class given is functional. Particulars: 30 µM.
Chromo domain-containing protein 1 (Saccharomyces cerevisiae (strain ATCC 204508 / S288c) (Baker's yeast)), sequence (P32657 whole entry, the tested form may be a part): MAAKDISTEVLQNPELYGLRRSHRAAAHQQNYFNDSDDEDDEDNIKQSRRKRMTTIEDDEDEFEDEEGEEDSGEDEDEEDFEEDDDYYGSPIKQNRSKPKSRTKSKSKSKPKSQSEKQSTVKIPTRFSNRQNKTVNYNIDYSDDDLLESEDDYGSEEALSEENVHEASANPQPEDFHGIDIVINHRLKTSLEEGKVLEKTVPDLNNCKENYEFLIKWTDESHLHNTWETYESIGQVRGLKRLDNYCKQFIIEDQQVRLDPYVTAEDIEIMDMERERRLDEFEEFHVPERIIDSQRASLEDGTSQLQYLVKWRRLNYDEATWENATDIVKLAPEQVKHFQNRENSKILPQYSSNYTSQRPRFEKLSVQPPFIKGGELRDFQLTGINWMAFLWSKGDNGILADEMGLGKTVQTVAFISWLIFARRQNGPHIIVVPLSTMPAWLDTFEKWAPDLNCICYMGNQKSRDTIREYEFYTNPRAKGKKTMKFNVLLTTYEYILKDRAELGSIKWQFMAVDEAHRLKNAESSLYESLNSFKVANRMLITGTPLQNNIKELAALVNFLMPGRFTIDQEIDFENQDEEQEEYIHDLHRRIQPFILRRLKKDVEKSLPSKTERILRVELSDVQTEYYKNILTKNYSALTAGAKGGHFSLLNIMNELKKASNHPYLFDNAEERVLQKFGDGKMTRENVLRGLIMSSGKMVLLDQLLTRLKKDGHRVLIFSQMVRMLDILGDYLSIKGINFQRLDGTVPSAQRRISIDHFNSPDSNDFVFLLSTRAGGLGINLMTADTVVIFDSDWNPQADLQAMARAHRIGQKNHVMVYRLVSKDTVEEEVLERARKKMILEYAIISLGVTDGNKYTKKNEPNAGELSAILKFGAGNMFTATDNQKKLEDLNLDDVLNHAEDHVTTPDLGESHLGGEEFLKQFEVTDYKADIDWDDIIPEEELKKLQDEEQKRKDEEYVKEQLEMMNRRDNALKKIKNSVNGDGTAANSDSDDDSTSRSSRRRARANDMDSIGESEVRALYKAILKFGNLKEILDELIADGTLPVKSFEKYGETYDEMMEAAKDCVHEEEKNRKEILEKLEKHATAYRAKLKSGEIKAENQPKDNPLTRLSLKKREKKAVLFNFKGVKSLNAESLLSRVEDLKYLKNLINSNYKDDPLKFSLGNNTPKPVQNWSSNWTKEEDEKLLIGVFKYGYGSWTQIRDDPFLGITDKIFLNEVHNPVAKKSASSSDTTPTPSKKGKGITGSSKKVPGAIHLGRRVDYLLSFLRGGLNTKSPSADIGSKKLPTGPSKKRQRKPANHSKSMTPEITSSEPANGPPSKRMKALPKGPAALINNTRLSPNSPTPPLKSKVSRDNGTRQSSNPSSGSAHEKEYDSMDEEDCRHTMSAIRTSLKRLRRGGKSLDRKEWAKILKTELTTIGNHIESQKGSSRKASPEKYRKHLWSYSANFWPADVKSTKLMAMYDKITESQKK

For some of these results: Measured potencies and affinities stand elsewhere.

This note sets out measurements from ChEMBL document CHEMBL3988442, “University of Dundee, Small-Polar-MMV Screening Library” (2021).

Protein translocase subunit SecA (Escherichia coli (strain K12)), sequence (P10408 whole entry): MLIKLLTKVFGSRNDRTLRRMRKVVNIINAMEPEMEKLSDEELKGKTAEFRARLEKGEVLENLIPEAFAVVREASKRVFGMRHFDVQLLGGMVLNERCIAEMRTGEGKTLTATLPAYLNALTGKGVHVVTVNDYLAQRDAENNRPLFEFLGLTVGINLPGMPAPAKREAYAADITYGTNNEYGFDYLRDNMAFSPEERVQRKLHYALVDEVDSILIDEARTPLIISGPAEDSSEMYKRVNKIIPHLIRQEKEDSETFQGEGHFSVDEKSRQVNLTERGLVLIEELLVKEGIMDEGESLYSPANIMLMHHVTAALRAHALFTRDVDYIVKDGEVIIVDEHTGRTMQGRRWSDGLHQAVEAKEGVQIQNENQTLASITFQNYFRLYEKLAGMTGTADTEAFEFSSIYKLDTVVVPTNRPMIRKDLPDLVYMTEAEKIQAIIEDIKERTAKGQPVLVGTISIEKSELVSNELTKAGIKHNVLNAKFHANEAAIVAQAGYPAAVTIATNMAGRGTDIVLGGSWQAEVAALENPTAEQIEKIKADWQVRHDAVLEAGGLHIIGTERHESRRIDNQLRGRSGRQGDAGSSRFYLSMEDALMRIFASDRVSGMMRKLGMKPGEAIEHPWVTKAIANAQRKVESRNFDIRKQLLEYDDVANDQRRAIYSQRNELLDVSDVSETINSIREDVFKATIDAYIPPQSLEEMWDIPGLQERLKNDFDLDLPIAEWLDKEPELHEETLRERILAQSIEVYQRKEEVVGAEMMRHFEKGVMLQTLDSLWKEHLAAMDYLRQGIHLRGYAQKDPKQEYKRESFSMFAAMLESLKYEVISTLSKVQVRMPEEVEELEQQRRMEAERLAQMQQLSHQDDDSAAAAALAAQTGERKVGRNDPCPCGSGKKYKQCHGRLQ

In the case of `CC(OCC1CC1)C(=O)N1CCCN(Cc2cnn(C)c2)CC1` (stereo not drawn), the Percent Effect in experiment [1] is 1.55%; in experiment [2] it was 31.6%; in [3], -0.358%; in [4], -2.42%; in the experiment on Trypanosoma cruzi, -1.95%; in [5], -9.25%. Further, the Percent Effect was 21.6% in experiment [6]; 6.99% in the experiment listed under Homo sapiens; 5.21% in [7]; 17.7% in experiment [8]; -21.4% in experiment [9].

As to `CC(=O)N1[C@H](Cn2cncn2)C[C@@H]2CN(S(C)(=O)=O)CC[C@@H]21`, the Percent Effect is -4.17% in experiment [1]; 10.4% in experiment [2]; 1.39% in [3]; 9.47% in experiment [4]; 9.54% in the experiment with Trypanosoma cruzi; -74.5% in experiment [5]. The Percent Effect in experiment [6] was 14.5%; in the experiment listed under Homo sapiens, -25.9%; in experiment [7], 4.3%; in [8], 16.1%; in [9], -4.74%.

Regarding `C[S+]([O-])CCCNC(=O)c1cc(Br)c2c(c1)OCCO2` (stereo not drawn), the Percent Effect in experiment [1] is -5.04%; in experiment [2], 10.7%; in experiment [3], -5.08%; in experiment [4], 28.9%; with Trypanosoma cruzi, 5.55%; in [5] it was 48.4%. In addition, the Percent Effect in experiment [6] is 2.62%; in the experiment filed under Homo sapiens, 8.03%; in [7], 2.73%; in experiment [8] it was 13.6%; in experiment [9] it was -7.44%.

As to `Cc1ccc(C(=O)CCC(=O)N2CCC(c3nncn3C)CC2)cc1`, the Percent Effect in experiment [1] was -8.28%; in [2], 15.6%; in experiment [3], -6.09%; in [4] it was 19.9%; in the experiment on Trypanosoma cruzi, 5.24%; in experiment [5] it was 1.78%. The Percent Effect in experiment [6] was 11.3%; in the experiment filed under Homo sapiens it was 9.84%; in experiment [7], 5.83%; in experiment [8], 24.4%; in experiment [9], -1.85%.

With `c1cnn(CC2CN(c3ncnc4ccsc34)CCO2)c1` (stereo not drawn), the Percent Effect is -5.02% in experiment [1]; 2.7% in experiment [2]; 14.2% in experiment [3]; -3.02% in [4]; -4.69% in the experiment with Trypanosoma cruzi; 0.833% in experiment [5]. Moreover, the Percent Effect in [6] was 19.5%; in the experiment filed under Homo sapiens, 69.8%; in experiment [7], 4.95%; in experiment [8] it was 11%; in [9], 0.323%.

Regarding `CN(C)c1ncc(CN2CCC(c3nnsc3S(C)(=O)=O)CC2)cn1`, the Percent Effect in experiment [1] was -2.31%; in [2], -1.35%; in experiment [3] it was 11.6%; in [4], -0.17%; with Trypanosoma cruzi, -3.36%; in [5], 0.232%. The Percent Effect in [6] is 4.37%; in the experiment filed under Homo sapiens, 12.1%; in experiment [7], 3.23%; in experiment [8] it was 1.3%; in experiment [9], -9.61%.

Turning to `CC(C)S(=O)(=O)N1CCC(c2cc3n(n2)[C@@H](C(F)(F)F)C[C@@H](C)N3)C1` (stereo partly drawn), the Percent Effect in [1] was -0.301%; in experiment [2], 5.33%; in experiment [3], -46.3%; in experiment [4], 0.653%; in the experiment on Trypanosoma cruzi, 4.13%; in experiment [5], -1.63%. Also, the Percent Effect in experiment [6] is 5.02%; in the experiment filed under Homo sapiens it was 9.18%; in [7], 4.25%; in experiment [8], 6.41%; in experiment [9], -0.108%.

In the case of `O=S(=O)(c1ccccc1)N1CCN(CCn2ccnc2)CC1`, the Percent Effect is -6.59% in [1]; 2.74% in [2]; -6.09% in experiment [3]; -6.85% in experiment [4]; 0.979% in the experiment on Trypanosoma cruzi; 3.64% in experiment [5]. Besides, the Percent Effect in experiment [6] is 7.28%; in the experiment filed under Homo sapiens, 6.13%; in experiment [7] it was 6.45%; in experiment [8], 7.5%; in experiment [9], -3.52%.
